Legend:
Assay in all cases: PBM binding z-score (relative to random genomic background probes); higher = stronger binding; sequences stand for … in GC…GCGATTGACAGCGTAGAATGAAGG
[1] = system: RARb homodimer (NR concentration 270 nM)
How it was run: (§1)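 Scanned fluorescence from custom Agilent 4×180K protein-binding microarrays was regression-normalized. Binding z-scores use random background probes as reference. Ligand-free nuclear receptor dimers were incubated on the arrays for 1 h and detected with antibodies against each partner (one per run).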

[2] = system: RARg:RXRa (NR concentration 270 nM, RXRa partner concentration 90 nM)
How it was run: as §1

[3] = system: RARg homodimer (NR concentration 270 nM)
How it was run: as §1

[4] = system: RXRa DBDmut IVT, anti-RXR (DBD mutation: RXRa K156A/R161A, NR concentration 90 nM)
How it was run: as §1

[5] = system: RXRa homodimer (NR concentration 180 nM)
How it was run: as §1

[6] = system: THRa:RXRa (NR concentration 90 nM, RXRa partner concentration 90 nM)
How it was run: as §1

[7] = system: THRa homodimer (NR concentration 90 nM)
How it was run: as §1

[8] = system: VDR:RXRa (NR concentration 270 nM, RXRa partner concentration 90 nM)
How it was run: as §1

[9] = system: VDR homodimer (NR concentration 270 nM)
How it was run: as §1

| Sequence | PBM binding z-score [1] | PBM binding z-score [2] | PBM binding z-score [3] | PBM binding z-score [4] | PBM binding z-score [5] | PBM binding z-score [6] | PBM binding z-score [7] | PBM binding z-score [8] | PBM binding z-score [9] |
| --- | --- | --- | --- | --- | --- | --- | --- | --- | --- |
| CCGCCTGGGGCAAGGTTACCATAACGCACAGCCA | 1.52 | 1.06 | 1.1 | -0.994 | 0.987 | 1.3 | 0.7 | 0.149 | -0.0695 |
| TCGTGTAGATCAGCAGGTTAAGAAAGCTGGCCAA | -0.0746 | -0.298 | -0.396 | 0.345 | -0.115 | 0.0652 | -0.429 | 0.0438 | -0.282 |
| TCGCGTAGGTTAGGGGCATTCAGAATGGCGTCGA | 0.811 | 0.412 | 0.26 | 0.518 | 0.821 | 0.842 | 0.102 | 0.397 | 0.649 |
| GCGAATGGGGCAAAGCAGGTTACCATAAGGTTGG | 1.06 | 0.565 | 0.52 | -0.201 | 0.442 | 3.12 | 0.0667 | 0.361 | -0.552 |
| TCTAGTTGGTCACGGAGGTCATACACGACGGGTA | 4.18 | 4.45 | 4.21 | 1.16 | 4.65 | 3.5 | 2.17 | 5.88 | 3.53 |
| TCTTGTAGATCAAGCCGGTTAAGAAAGCCTGAGT | 0.000492 | -0.162 | -0.393 | 0.918 | 0.161 | -0.0654 | -0.203 | 0.32 | 0.0355 |
| TTTCGGAGGACACGAAAGGTCAGAGCTCGACATC | 4.68 | 4.88 | 5.29 | 0.16 | 4.66 | 3.85 | 1.39 | 3.54 | 1.04 |
| TAGCCTAGGTCATTCAGGAGCCAGTATAGAAAGC | 2.45 | 4.25 | 4.41 | 1.37 | 2.96 | 2.68 | 0.478 | 2.21 | 1.09 |
| CAAACTAGGTCACGAAAGGTCAAGGTCGAATGAC | 6.07 | 7.93 | 8.86 | 2.21 | 8 | 5.14 | 3.71 | 6.61 | 4.2 |
| GCATATAGGTAATACAAGGTGAAAGTTCGATTGT | 1.57 | 0.972 | 0.602 | 0.513 | 1.5 | 4.27 | 1.28 | 1.17 | 0.723 |
| TCTAGTTGGGCACGGAGGTCACACACGACGGGTA | 4.1 | 4.07 | 3.83 | 0.548 | 4.43 | 3.34 | 1.83 | 4.08 | 2.63 |
| TCGAGTAGGTTACCACTGGGGCATTCAGCTTTCT | 0.339 | 0.939 | 0.436 | 0.044 | 0.129 | 0.242 | -0.96 | -0.368 | -0.613 |
| CCTCGGAGGGCAACAGGAGGTCAGAGCTGCCAGA | 3.73 | 5.71 | 4.23 | 0.315 | 3.16 | 3.26 | 0.313 | 3.12 | 1.22 |
| GCTGCTAGGCCAACTGATGGTCAGCTAAAGCTCG | 0.279 | 0.0424 | 0.383 | -0.307 | -0.651 | -0.291 | -1.08 | -0.87 | -1.03 |
| CGAACTAGGTCATCCAGAACAGTGAATACATTGA | 2.8 | 4.03 | 4.69 | 2.23 | 2.89 | 2.64 | 1.15 | 2.56 | 1.17 |
| ATCTCTATGTAACAAGTTCAGTGAAAGAGAGGAC | 1.49 | 0.833 | 1.3 | 0.923 | 0.533 | 0.782 | 0.323 | 1.26 | 2.17 |
| AATGCAGGGTCACTAGGCCAGAGTAGGTACGAAT | 3.32 | 5.29 | 4.82 | 2.75 | 5.37 | 3.27 | 0.736 | 4.04 | 2.33 |
| TTACCAAGGGGAGCTGAGGTCGTTGATCCAACTC | 0.704 | 0.0282 | -0.439 | 0.656 | 0.726 | 3.71 | 1.49 | 2.08 | 1.86 |
| TCATATAGGTAAACAGGTGAGAGTCCGTAAGTTA | 0.672 | 0.456 | 0.431 | 1.08 | 0.983 | 0.521 | 0.361 | 1.01 | 0.486 |
| TAGCCTAGGTCAGATCGGGCAAGTATACGCTATA | 2.01 | 2.85 | 3.43 | -0.344 | 1.29 | 2.98 | -0.283 | 0.761 | -0.339 |
| GCGACTGGGGCATCAGTAGGTTACCATAACTTAA | 0.91 | 0.793 | 0.519 | 0.0645 | 0.498 | 0.632 | -0.249 | -0.141 | -0.583 |
| TCTAGTTGGTCACGGAGGTCACACCCGACGGGTA | 3.93 | 4.53 | 4.61 | 0.865 | 4.68 | 3.44 | 2.28 | 5.67 | 3.22 |
| TCTGCTAGGTCAGTTGGTCAGGTAACGAGCTGCC | 2.67 | 2.55 | 3.52 | 0.427 | 0.908 | 1.95 | 0.951 | -0.0561 | -0.545 |
| CGAAGTAGGTCATCCAGGACAGTGAATACATTGA | 3.03 | 4.24 | 4.88 | 2.13 | 3.36 | 3.64 | 1.46 | 5.12 | 2.37 |
| CCTACTGGGCCGTCAGGTCATTGATATCAACGTT | 2.18 | 1.33 | 1.37 | 0.28 | 1.11 | 3.18 | 3.49 | 1.32 | 1.16 |
| TTACCAAGGTGTAGGTCGTTGATCCCTCTGTAGA | 0.426 | 0.051 | -0.436 | -0.0196 | 0.497 | 0.442 | 0.121 | 0.256 | 0.0922 |

| Sequence | PBM binding z-score [1] | PBM binding z-score [2] | PBM binding z-score [3] | PBM binding z-score [4] | PBM binding z-score [5] | PBM binding z-score [6] | PBM binding z-score [7] | PBM binding z-score [8] | PBM binding z-score [9] |
| --- | --- | --- | --- | --- | --- | --- | --- | --- | --- |
| ACTCAAAGTTCAGGACGAGGTAACGTAAAGCACG | 3.56 | 4.83 | 5.29 | 3.38 | 3.39 | 4.03 | 1.98 | 3.22 | 2.46 |
| AGAATGAGGTTAAGATCCGGGAAACAGAATACAT | 0.774 | 2.06 | 1.4 | 0.76 | 2.46 | 2.37 | 0.603 | 1.05 | 0.257 |
| TATACAGGGTCATAGGCCAGAGTACGAATGTCGA | 3.08 | 5.43 | 4.72 | 2.94 | 6.27 | 3.5 | 0.758 | 4.62 | 3.52 |
| TGATATAGGTAAAGGTGAAAGTCGAACGATATGA | 1.61 | 1.55 | 1.43 | -0.501 | 2.09 | 1.57 | -0.161 | 0.866 | -0.09 |
| ATTTACGGGTCAACGAGGTTATAGCACGCGTATA | 3.79 | 6.1 | 5.62 | 2.5 | 6.99 | 4.19 | 1.43 | 8.05 | 4.5 |
| CGTCCAAGATCAATGCTAGGTCAGTGAAAGCATT | 2.31 | 1.93 | 1.33 | 0.097 | 0.272 | 1.75 | 0.486 | 0.425 | 0.299 |
| ATCTCTAGGTAAAGATAGTTCAGGGAATGCAAAT | 0.997 | 0.771 | 0.846 | 0.0937 | 0.459 | 0.742 | 0.0152 | 0.786 | 0.47 |
| CCGACTGGGTCATAAGGTTACCATAAGCCAGCCC | 3.46 | 4.62 | 3.25 | 0.935 | 3.8 | 3.13 | 1.94 | 2.81 | 0.993 |
| TCTTGTAGCTCAAAGGTTAAGAAAGCCGAAGCCT | 1.26 | 1.16 | 0.435 | 0.364 | 1.82 | 1.05 | -0.771 | 0.581 | -0.151 |
| AATACAGGGTCACTAGGCGAGAGTAGGTACGAAT | 3.24 | 5.21 | 5.18 | 2.87 | 5.73 | 3.48 | 1.41 | 4.12 | 2.82 |
| AGAATGAGGTTATTAAGATCAGGGCATTGCGGTC | 1.67 | 1.47 | 1.12 | 2.13 | 2.02 | 2.61 | 1.18 | 3.01 | 1.74 |
| TCTAGTTGGTCACGGAGGTCACAGACGACGGGTA | 4.64 | 4.79 | 4.98 | 1.02 | 5.24 | 3.72 | 2.35 | 5.81 | 2.78 |
| ATCGAAGGGTCGACGAGGTGAGTATACACCGTTT | 1.42 | 2.38 | 2.29 | 0.234 | 2.33 | 2.86 | 0.22 | 4.01 | 0.636 |
| ATACCAAGGTGATCGTGAAGTCGTTGATACTAAC | 0.398 | 0.416 | 0.171 | 0.398 | 0.357 | 1.01 | 0.796 | 0.0498 | 0.18 |
| TTATATAGGTAAACAGGTGAAAGTCCGTAAGTTA | 0.827 | 0.632 | 0.572 | 0.156 | 0.949 | 0.802 | 0.282 | 0.869 | 0.242 |
| GGAACGAGGGCAAGTTGATAGCAGAGTTTGATGG | 1.67 | 1.68 | 2.25 | 2.42 | 0.781 | 1.3 | 0.0645 | 0.688 | 1.9 |
| GCATATAGGTAATATAAGGTGAAAGTCCGATTGT | 0.859 | 0.463 | 0.731 | 0.683 | 1.07 | 4.5 | 2.32 | 0.397 | 0.0802 |
| GATACAGGGTCAAGACCAGAGTACGCGTATTGAT | 3.07 | 4.94 | 4.7 | 2.23 | 5.54 | 3.33 | 0.503 | 4.33 | 2.14 |
| CCTACTGCGCCAAGGTCATTGATCAGTCAAAGCA | 3.46 | 3.72 | 2.98 | 2.48 | 3.42 | 3.54 | 3.12 | 3.65 | 4.13 |
| ATCTCTAAGTAACAAGTTCAGTGAAAGAGAGGAC | 1.84 | 0.884 | 1.24 | 1.06 | 0.744 | 0.981 | 0.691 | 1.87 | 2.61 |
| CTCGAAAGGTCGTGCTCACGTGAGTATACCAAAC | 2.82 | 4.15 | 3.6 | 1.95 | 4.71 | 2.41 | -0.0324 | 3.23 | 1.06 |
| GCTTACGGGTCTAAGGTTATAGCATGAATAGAAT | 0.97 | 0.869 | 0.598 | 1.27 | 1.46 | 2.16 | 1.21 | 1.01 | 1.04 |
| TCTTGTAGATCAAAGGATAAGAAAGCCGAAGCCT | -1.11 | -0.0685 | -0.196 | 0.579 | 0.0933 | -0.444 | -0.847 | 0.22 | -0.298 |
| TCTAGTTGATCACGGAGGTCACACACGACGGGTA | 3.89 | 4.17 | 3.92 | 0.917 | 4.56 | 3.52 | 2.48 | 3.99 | 2.18 |
| ATTTCTAGGTAAAGTTCAGTGAAAGATCGATAGA | 2.55 | 2.02 | 2.7 | 1.59 | 1.44 | 1.48 | 0.574 | 2.11 | 2.39 |
| CGAACTAGGTCAACCAGGACAGTGAATACATTGA | 3.24 | 4.4 | 5.25 | 1.8 | 2.99 | 3.53 | 1.82 | 4.96 | 1.85 |
